Laboratory results from the supplement of paper PMC10849652.
About 8,800 targets were measured; listed, in parts, are those with a hit and a random draw of the rest. About 0.5% of all pairs of compound and target were hits. Values without a mark were called inactive.

Key:
Test in all cases: log2 fold change, soluble protein after heating vs DMSO (PISA); higher = thermal stabilisation; K562 lysate, 10 uM; active = over 0.2 and 3.5 SD of the protein, either way, in both replicates (recomputed)
[1] = compound: C=CC(=O)N1CCC[C@@H](n2nc(-c3ccc(Oc4ccccc4)cc3)c3c(N)ncnc32)C1 [ibrutinib]
Procedure, shortened: (§1)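 Soluble protein was defined as the supernatant remaining after 21,000xg for 90 min, following pooling of heated aliquots and adjustment to 0.5% NP-40 at 4°C. Before that, crude K562 extract at 1 mg/mL protein in PBS pH 7.4 with 1 mM MgCl2 was treated with 10 μM compound for 30 min and heated for 3 min across 48°C-58°C. Quantification used TMTpro 16plex LC-MS/MS with channel sums equalised, and values are log-two fold changes in thermal stability relative to solvent controls from duplicates.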

[2] = compound: CC(=O)c1cnc2ccc(-c3cc(Cl)c(O)c(Cl)c3)nc2c1N[C@H]1CC[C@H](CN(C)C)CC1
Procedure, shortened: as §1

[3] = compound: CC(C)(C)Cn1c(N)nc2ccc(-c3[nH]c(C(C)(C)C)nc3-c3ccc(F)cc3)nc21 [ralimetinib]
Procedure, shortened: as §1

[4] = compound: CC(C)(O)CC(=O)NCCn1ccc2ncnc(Nc3ccc(Oc4cccc(C(F)(F)F)c4)c(Cl)c3)c21
Procedure, shortened: as §1

[5] = compound: CC(C)C1=C2N=C(C=C(N2N=C1)NCC3=CC=CC=C3)NCCCCCCN
Procedure, shortened: as §1

[6] = compound: CC1=C(C(CC(=O)N1)C2=CC=C(C=C2)C(F)(F)F)C(=O)NC3=C(C=C4C(=C3)C=NN4)F
Procedure, shortened: as §1

[7] = compound: CC1=C(C2=C(C=C1)C(=O)C3=CC=CC=C3N2CCCN)C
Procedure, shortened: as §1

[8] = compound: CC1=C(C=C(C=C1)NC(=O)C2=CC(=CC=C2)C(C)(C)C#N)NC3=CC4=C(C=C3)N=CN(C4=O)C
Procedure, shortened: as §1

[9] = compound: CC1=C(C=C(C=C1)NC(=O)C2=CC(=CC=C2)N(C)C)NC(=O)C3=CC=C(C=C3)O
Procedure, shortened: as §1

[10] = compound: CC1=CC=C(C=C1)SC2=C3C=C(SC3=CN=C2)C(=O)N
Procedure, shortened: as §1

[11] = compound: CCCS(=O)(=O)Nc1ccc(F)c(C(=O)c2c[nH]c3ncc(-c4ccc(Cl)cc4)cc23)c1F [vemurafenib]
Procedure, shortened: as §1

[12] = compound: CCCS(=O)(=O)Nc1ccc(F)c(C(=O)c2c[nH]c3ncc(Cl)cc23)c1F
Procedure, shortened: as §1

[13] = compound: CCN(CCCOc1ccc2c(Nc3cc(CC(=O)Nc4cccc(F)c4)[nH]n3)ncnc2c1)CCOP(=O)(O)O [barasertib]
Procedure, shortened: as §1

[14] = compound: CC[C@@H]1C(=O)N(C)c2cnc(Nc3ccc(C(=O)NC4CCN(C)CC4)cc3OC)nc2N1C1CCCC1
Procedure, shortened: as §1

[15] = compound: CC[C@@H]1C(=O)N(C)c2cnc(Nc3ccc(C(=O)N[C@H]4CC[C@H](N5CCN(CC6CC6)CC5)CC4)cc3OC)nc2N1C(C)C [volasertib]
Procedure, shortened: as §1

[16] = compound: CCn1c(C(=O)N(C2CC2)C2CC2)cc2c3c(ncn3C)c(Nc3cc(C)n(C)n3)nc21
Procedure, shortened: as §1

[17] = compound: CCn1cc(-c2ccnc3[nH]c(-c4cccc(CN(C)C)c4)cc23)c(-c2ccc(NC(=O)N(C)C)cc2)n1
Procedure, shortened: as §1

[18] = compound: CN1CCC(CNc2ccc3ncc(-c4cccc(OC(F)(F)F)c4)n3n2)CC1
Procedure, shortened: as §1

[19] = compound: CN1CCN(CCOc2cc(OC3CCOCC3)c3c(Nc4c(Cl)ccc5c4OCO5)ncnc3c2)CC1 [saracatinib]
Procedure, shortened: as §1

[20] = compound: CN1CCN(c2nc(C3=C(c4c[nH]c5ccccc45)C(=O)NC3=O)c3ccccc3n2)CC1 [sotrastaurin]
Procedure, shortened: as §1

Chain of UniProt Q9NYY8 (Q9NYY8 whole entry, looked up): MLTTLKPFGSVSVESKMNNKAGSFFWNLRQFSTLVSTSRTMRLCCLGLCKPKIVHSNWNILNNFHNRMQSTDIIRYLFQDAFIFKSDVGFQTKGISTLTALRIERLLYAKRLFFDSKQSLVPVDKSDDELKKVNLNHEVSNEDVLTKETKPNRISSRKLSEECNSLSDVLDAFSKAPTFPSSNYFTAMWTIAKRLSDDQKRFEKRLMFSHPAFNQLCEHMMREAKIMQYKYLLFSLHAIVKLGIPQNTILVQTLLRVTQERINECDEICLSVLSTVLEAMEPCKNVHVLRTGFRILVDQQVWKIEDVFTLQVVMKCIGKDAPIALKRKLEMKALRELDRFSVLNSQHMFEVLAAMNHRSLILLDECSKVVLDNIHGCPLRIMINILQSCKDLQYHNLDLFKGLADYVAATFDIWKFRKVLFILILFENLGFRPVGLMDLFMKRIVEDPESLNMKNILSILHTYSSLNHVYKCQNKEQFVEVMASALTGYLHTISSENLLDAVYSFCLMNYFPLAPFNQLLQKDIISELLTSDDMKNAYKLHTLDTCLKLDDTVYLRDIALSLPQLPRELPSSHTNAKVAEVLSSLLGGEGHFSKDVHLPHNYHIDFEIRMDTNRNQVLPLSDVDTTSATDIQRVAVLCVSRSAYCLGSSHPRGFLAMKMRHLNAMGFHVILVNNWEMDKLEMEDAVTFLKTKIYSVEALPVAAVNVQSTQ
Chain of UniProt Q14318 (Q14318 whole entry, looked up): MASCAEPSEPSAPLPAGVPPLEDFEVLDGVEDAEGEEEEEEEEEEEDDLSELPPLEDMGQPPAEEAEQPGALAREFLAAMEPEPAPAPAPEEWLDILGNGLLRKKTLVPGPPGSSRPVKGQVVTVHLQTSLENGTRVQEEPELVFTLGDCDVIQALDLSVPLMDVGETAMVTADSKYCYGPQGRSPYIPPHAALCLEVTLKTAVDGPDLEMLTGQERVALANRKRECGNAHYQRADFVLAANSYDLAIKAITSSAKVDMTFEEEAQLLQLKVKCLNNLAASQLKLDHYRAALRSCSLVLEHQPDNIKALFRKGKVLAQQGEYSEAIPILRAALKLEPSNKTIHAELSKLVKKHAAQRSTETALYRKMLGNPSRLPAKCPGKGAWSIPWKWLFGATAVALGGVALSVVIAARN
Chain of UniProt Q9H6S3 (Q9H6S3 whole entry, looked up): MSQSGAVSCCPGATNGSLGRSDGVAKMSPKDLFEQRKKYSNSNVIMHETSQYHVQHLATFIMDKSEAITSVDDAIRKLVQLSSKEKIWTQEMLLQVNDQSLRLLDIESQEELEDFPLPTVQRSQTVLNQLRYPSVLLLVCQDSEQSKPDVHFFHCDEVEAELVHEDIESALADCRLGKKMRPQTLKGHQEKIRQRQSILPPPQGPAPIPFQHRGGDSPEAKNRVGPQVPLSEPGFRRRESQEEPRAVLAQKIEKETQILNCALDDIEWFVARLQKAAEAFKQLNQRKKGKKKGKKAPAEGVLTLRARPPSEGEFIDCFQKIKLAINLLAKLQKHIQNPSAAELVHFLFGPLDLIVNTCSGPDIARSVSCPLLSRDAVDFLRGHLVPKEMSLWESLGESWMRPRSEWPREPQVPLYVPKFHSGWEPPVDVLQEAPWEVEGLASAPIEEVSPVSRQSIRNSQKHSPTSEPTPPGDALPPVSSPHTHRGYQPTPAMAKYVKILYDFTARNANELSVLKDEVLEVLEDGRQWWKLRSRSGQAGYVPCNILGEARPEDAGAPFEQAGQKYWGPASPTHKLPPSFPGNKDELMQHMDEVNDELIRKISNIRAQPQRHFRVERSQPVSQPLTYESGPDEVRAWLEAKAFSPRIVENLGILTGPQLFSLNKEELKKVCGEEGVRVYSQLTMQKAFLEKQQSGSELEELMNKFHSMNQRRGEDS
Chain of UniProt P06241 (P06241 whole entry, looked up): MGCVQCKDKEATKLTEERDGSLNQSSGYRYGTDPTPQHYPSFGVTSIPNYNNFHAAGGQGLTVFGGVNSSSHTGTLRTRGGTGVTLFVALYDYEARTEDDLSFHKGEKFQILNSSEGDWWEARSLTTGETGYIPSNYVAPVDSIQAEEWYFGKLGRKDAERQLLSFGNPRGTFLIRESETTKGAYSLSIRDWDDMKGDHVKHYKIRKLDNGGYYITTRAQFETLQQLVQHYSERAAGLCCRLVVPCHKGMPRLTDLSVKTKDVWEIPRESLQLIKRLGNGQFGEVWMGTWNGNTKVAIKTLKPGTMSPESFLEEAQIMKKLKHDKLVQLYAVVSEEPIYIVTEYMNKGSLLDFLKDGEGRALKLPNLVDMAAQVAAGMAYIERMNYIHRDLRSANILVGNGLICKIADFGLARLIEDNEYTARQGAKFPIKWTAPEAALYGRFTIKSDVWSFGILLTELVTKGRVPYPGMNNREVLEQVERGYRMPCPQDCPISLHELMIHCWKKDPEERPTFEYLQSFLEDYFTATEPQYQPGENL
Chain of UniProt Q9NRW4 (Q9NRW4 whole entry, looked up): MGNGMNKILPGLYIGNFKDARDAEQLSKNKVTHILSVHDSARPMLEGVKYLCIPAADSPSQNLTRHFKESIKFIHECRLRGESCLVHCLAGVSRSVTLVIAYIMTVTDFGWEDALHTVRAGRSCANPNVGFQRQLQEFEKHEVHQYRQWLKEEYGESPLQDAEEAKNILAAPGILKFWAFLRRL
Chain of UniProt P34913 (P34913 whole entry, looked up): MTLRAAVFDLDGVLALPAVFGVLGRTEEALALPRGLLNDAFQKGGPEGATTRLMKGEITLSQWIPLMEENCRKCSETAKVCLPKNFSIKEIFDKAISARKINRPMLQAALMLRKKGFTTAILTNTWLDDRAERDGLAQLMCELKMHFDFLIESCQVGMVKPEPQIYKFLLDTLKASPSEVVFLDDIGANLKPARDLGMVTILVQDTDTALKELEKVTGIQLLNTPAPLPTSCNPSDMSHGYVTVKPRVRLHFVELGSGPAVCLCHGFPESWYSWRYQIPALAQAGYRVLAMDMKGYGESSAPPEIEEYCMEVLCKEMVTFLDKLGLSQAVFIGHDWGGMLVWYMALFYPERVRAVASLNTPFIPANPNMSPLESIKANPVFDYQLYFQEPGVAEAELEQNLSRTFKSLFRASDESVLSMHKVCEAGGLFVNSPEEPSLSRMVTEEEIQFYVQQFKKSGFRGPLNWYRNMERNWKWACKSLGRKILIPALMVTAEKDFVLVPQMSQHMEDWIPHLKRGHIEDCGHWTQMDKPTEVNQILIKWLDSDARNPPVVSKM
Chain of UniProt P35916 (P35916 whole entry, looked up): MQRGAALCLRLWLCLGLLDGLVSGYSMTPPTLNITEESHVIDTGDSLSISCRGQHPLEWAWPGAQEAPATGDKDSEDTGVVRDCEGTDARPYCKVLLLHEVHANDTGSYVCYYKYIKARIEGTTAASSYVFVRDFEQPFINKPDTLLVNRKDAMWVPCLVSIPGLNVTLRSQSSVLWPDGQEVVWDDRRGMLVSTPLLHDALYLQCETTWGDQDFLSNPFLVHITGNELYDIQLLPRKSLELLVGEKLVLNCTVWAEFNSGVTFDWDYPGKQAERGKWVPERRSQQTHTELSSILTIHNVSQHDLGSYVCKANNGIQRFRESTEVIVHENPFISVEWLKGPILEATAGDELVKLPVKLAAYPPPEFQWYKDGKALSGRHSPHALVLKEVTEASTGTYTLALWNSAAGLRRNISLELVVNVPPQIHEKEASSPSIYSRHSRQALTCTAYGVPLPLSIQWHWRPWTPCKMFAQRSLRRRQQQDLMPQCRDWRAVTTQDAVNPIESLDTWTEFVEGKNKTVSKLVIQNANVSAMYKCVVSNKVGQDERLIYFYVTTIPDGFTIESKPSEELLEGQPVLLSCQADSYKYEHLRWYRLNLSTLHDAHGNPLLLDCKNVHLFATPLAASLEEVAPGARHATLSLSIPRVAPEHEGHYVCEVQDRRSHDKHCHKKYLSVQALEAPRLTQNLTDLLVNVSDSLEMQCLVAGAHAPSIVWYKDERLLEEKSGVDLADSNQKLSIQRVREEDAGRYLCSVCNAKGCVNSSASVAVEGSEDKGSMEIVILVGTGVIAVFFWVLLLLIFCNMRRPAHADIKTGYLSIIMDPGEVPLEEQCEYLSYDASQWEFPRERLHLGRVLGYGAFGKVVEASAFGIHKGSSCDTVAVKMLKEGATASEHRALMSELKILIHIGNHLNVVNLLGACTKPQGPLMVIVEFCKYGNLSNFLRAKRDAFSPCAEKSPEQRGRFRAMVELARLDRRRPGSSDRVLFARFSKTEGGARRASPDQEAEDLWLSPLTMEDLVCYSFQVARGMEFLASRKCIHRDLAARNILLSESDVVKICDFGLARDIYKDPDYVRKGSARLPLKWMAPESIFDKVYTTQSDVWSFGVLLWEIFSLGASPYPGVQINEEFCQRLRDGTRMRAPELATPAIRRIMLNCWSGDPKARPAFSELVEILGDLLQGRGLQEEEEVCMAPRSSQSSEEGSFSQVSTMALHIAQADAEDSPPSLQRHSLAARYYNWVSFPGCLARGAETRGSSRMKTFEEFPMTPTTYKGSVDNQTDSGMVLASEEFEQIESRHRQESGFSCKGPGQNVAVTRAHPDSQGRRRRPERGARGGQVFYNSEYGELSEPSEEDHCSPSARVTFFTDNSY
Chain of UniProt Q9NZC3 (Q9NZC3 whole entry, looked up): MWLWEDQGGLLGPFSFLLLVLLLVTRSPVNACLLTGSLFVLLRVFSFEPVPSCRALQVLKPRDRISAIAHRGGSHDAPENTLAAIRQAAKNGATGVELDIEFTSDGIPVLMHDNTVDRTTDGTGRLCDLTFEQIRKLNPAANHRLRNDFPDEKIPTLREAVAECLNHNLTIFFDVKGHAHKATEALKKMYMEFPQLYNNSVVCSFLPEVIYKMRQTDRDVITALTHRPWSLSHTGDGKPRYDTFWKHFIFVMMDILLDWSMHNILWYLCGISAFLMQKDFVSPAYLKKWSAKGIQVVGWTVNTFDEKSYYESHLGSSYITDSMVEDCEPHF
Chain of UniProt P28676 (P28676 whole entry, looked up): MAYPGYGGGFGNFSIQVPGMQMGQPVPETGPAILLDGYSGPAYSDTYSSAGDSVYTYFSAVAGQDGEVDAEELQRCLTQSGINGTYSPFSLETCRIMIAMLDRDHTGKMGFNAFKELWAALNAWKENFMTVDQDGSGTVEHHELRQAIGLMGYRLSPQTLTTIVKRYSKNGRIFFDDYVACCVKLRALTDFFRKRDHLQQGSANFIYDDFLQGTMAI

Target | log2 fold change [1] | log2 fold change [2] | log2 fold change [3] | log2 fold change [4] | log2 fold change [5] | log2 fold change [6] | log2 fold change [7] | log2 fold change [8] | log2 fold change [9] | log2 fold change [10] | log2 fold change [11] | log2 fold change [12] | log2 fold change [13] | log2 fold change [14] | log2 fold change [15] | log2 fold change [16] | log2 fold change [17] | log2 fold change [18] | log2 fold change [19] | log2 fold change [20]
FASTKD2 (UniProt Q9NYY8) | -0.008 | -0.006 | -0.004 | -0.039 | -0.013 | 0.003 | -0.007 | 0.034 | -0.001 | 0.024 | -0.014 | -0.002 | 0.037 | 0.004 | -0.036 | 0.011 | -0.072 | 0.03 | 0.012 | 0.014
EEF1A1, A0A087WVQ9 | 0.085 | 0.019 | -0.006 | 0.019 | -0.007 | 0.091 | 0 | -0.023 | -0.006 | 0.004 | 0.011 | 0.047 | -0.069 | 0.027 | -0.003 | -0.026 | -0.016 | -0.12 | 0.077 | 0.013
FKBP8 isoform 2 (UniProt Q14318) | 0.022 | -0.016 | 0.018 | -0.017 | 0.027 | -0.041 | 0.024 | 0.034 | 0.007 | -0.053 | -0.037 | -0.01 | 0.366 | -0.045 | 0.005 | -0.029 | 0.033 | -0.084 | -0.022 | 0.006
GEMIN5 (UniProt Q8TEQ6) | 0.012 | -0.01 | 0.03 | -0.001 | 0.016 | -0.02 | -0.026 | 0.005 | 0.014 | 0.007 | 0.006 | 0.008 | 0.004 | -0.085 | -0.069 | 0.066 | -0.052 | -0.061 | 0.018 | 0.015
GBF1 (UniProt Q92538) | 0.007 | -0.001 | 0.051 | -0.03 | -0.011 | -0.003 | -0.011 | -0.015 | 0.017 | 0.012 | 0.023 | 0.04 | 0.087 | -0.004 | -0.05 | 0.006 | -0.011 | -0.046 | -0.011 | 0.019
DUSP22 isoform 2 (UniProt Q9NRW4) | -0.059 | 0.043 | 0.007 | 0.02 | -0.092 | 0.177 | -0.046 | – | 0.081 | 0.007 | 0.134 | -0.109 | -0.016 | – | 0.006 | -0.033 | -0.125 | 0.052 | 0.009 | –
EPHX2 (UniProt P34913) | 0.051 | -0.002 | -0.001 | -0.02 | 0.099 | 0.004 | -0.006 | 0.11 | 0.06 | 0.051 | -0.026 | -0.01 | -0.026 | 0.016 | 0.041 | -0.004 | -0.044 | 0.119 | -0.018 | 0.06
EHHADH (UniProt Q08426) | 0.059 | -0.023 | 0.021 | -0.084 | -0.016 | -0.003 | 0.128 | -0.027 | 0.031 | 0.008 | – | 0.082 | -0.066 | 0.117 | -0.108 | -0.037 | 0.055 | -0.037 | 0.091 | -0.044
FADS3 (UniProt Q9Y5Q0) | 0.11 | -0.02 | -0.123 | 0.075 | -0.051 | 0.074 | -0.49 | 0.015 | 0.017 | -0.017 | 0.066 | 0.149 | 0 | 0.119 | -0.103 | 0.023 | -0.957 (active) | 0.343 | 0.152 | -0.057
EPS8L2 (UniProt Q9H6S3) | -0.041 | -0.026 | -0.028 | -0.021 | 0.002 | 0.031 | -0.002 | -0.054 | -0.084 | 0.015 | – | 0 | -0.049 | 0.022 | 0.023 | -0.034 | -0.196 | 0.056 | 0.045 | -0.049
FLT4 (UniProt P35916) | 0.062 | 0.064 | 0.012 | -0.005 | -0.057 | – | 0.038 | – | -0.019 | 0.005 | -0.069 | -0.046 | -0.036 | -0.031 | -0.042 | 0.135 | 0.018 | 0.08 | -0.036 | –
GART (UniProt C9JZG2) | -0.062 | 0.037 | 0.069 | -0.068 | – | -0.114 | – | 0.083 | -0.052 | 0.022 | – | -0.014 | 0.086 | -0.021 | 0.06 | -0.043 | 0.135 | 0.085 | – | 0.09
FYN (UniProt P06241) | 0.79 (active) | 0.046 | 0.09 | -0.13 | 0.003 | – | -0.042 | -0.069 | 0.052 | 0.021 | -0.036 | -0.01 | 0.065 | -0.351 | 0.046 | 0.033 | 0.048 | 0.22 | – | 0.023
GDE1 (UniProt Q9NZC3) | -0.047 | -0.017 | 0.067 | 0.026 | 0.025 | – | -0.038 | -0.036 | -0.122 | -0.014 | – | 0.038 | 0.108 | 0.107 | 0.092 | 0.005 | 1.04 (active) | -0.455 (active) | 0.035 | -0.064
GCA (UniProt P28676) | – | -0.134 | – | – | 0.191 | 0.173 | – | – | – | 0.123 | – | 0.124 | – | – | -0.048 | – | -0.139 | 0.168 | – | –
FAM53B (UniProt Q14153) | 0.037 | – | -0.299 | -0.084 | 0.037 | 0.098 | 0.161 | -0.07 | -0.263 | – | 0.046 | – | 0.009 | 0.071 | – | 0.059 | -0.096 | 0.13 | 0.096 | -0.149
EIF2AK3 (UniProt Q9NZJ5) | – | 0.003 | 0.039 | -0.191 | 0.012 | -0.052 | 0.037 | – | -0.061 | -0.07 | – | -0.216 | – | – | 0.231 | 0.119 | -0.063 | -0.199 | 0.01 | –
FAM76B (UniProt Q5HYJ3) | – | -0.025 | -0.005 | -0.01 | -0.06 | -0.012 | -0.02 | 0.023 | -0.002 | -0.011 | 0.048 | -0.005 | – | 0.04 | 0.005 | -0.008 | 0.025 | 0.007 | -0.003 | 0.027
